Results from PubChem BioAssay AID651558 (National Center for Advancing Translational Sciences (NCATS), 2012).
In all, about 1,200 compounds went through this assay and about 480 (40%) were called active. Inconclusive results (about 29%) are left out. This is one part of the list. Unmarked numbers belong to inactive results. The call rests on the fitted dose curve; in most records, active means well fitted inhibition curve with a large enough effect; inconclusive means small, poorly fitted or top-dose-only effect; inactive means no such curve, though single readings can be large or run the other way.

assay: qHTS Assay to Find Inhibitors of Chronic Active B-Cell Receptor Signaling: Hit Validation in Primary Screen; settings: ABC-DLBCL IkB-luc/CBR ratio luminescence, 4 h; series mostly up to 46.1 µM; activity change, negative = inhibition: at the top concentration; further: nearly all actives have a fitted effect of over 75% in size
Method in brief: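 Concentration series (3 nM to 46 uM) tested on TMD8 cells induced with doxycycline for 4 h. Filter-corrected green (IkBa fusion) over red (unfused) luciferase signal; Data were normalised to 10 uM MG-132 and untreated cell wells.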
On the % scale 0 is the no-effect control and ±100 the full control effect; potency means the concentration at half of the fitted maximal effect.

SMILES | Potency | activity change, negative = inhibition [%]
Cc1ccc(C(=O)c2cc([N+](=O)[O-])ccc2N2CCCCC2)c(C)c1 | 1.03 µM (active) | 
NNC(=O)c1[nH]c2ccc(Br)cc2c1-c1ccccc1 |  | 3.52
COc1ccc(C(=O)c2ccc(N(C)C)cc2)c2ccccc12 | 3.26 µM (active) | 
COc1ccc(CC(=O)OCC(=O)c2c[nH]c3ccccc23)cc1 |  | -3.42
Oc1c(CN2CCN(c3ccccc3)CC2)cc(Br)c2cccnc12 |  | -2.8
COc1cc(/C=N/N(C)c2ccccc2)ccc1O |  | 85.9
COc1cc(OC)cc(C(=O)Oc2c(CN3CCOCC3)cc(Cl)c3cccnc23)c1 |  | 36.6
C/C(=N/NC(=O)COc1cc(C)ccc1C(C)C)C(=O)O |  | -2
O=c1cc(-c2ccccc2)[nH]c2ccccc12 | 11.6 µM (active) | 
CCOc1cccc(/C=C/c2ccc3cccc(O)c3n2)c1OC |  | 44.8
O=C(NC(=S)N1CCOCC1)c1cn(-c2ccccc2)nc1-c1ccccc1 |  | -5.47
Cc1ccc(Nc2nc(-c3c(C)nc4ccccn34)cs2)cc1 | 0.259 µM (active) | 
CCC(C)NC(=O)c1ccccc1NC(=O)c1ccc(CSc2ccccc2)cc1 (stereo unspecified) |  | 39.9
COC(=O)c1ccc(C)c(NS(=O)(=O)c2ccc(OC)cc2)c1 | 1.84 µM (active) | 
CCOC(=O)CSC1=C(C#N)C(c2ccc(C)s2)CC(=O)N1 (stereo unspecified) | 16.4 µM (active) | 
CCOc1cc(Br)c(C=O)cc1OCC | 6.51 µM (active) | 
S=C(Nc1ccccc1Cl)N(Cc1ccccc1)Cc1ccccn1 |  | -2.47
COc1ccc(C(=O)/C=C/c2ccc(O)cc2)c2c1CC(O)C(C)(C)O2 (stereo unspecified) | 20.6 µM (active) | 
CCC1=Nc2cc(C(=O)NCc3ccco3)ccc2Sc2ccc(Cl)cc21 | 2.91 µM (active) | 
Cc1ccc(NS(=O)(=O)c2ccc(-c3cnc(C4CC4)o3)cc2)c(C)c1 | 3.26 µM (active) | 
COc1cc(OC)c(OC)cc1/C=C/C(=O)c1ccc(NS(=O)(=O)c2ccc(C)cc2)cc1 | 13 µM (active) | 
COc1cc2c(cc1OC)-c1cc(Nc3ccc(C)cc3)nc(=O)n1CC2 | 18.4 µM (active) | 
Cc1ccc(OCCN2C(=O)C(=O)c3cc(C)ccc32)cc1 | 20.6 µM (active) | 
Cc1cccc(C)c1-n1c(C)cc(/C=N/NC(N)=S)c1C |  | -9.78
Cc1ccc2c(c1)C(=O)C(=O)N2CCOc1ccccc1 | 20.6 µM (active) | 
O=S1(=O)N=C(Nc2nc3c(s2)CCCC3)c2ccccc21 | 7.31 µM (active) | 

SMILES | Potency | activity change, negative = inhibition [%]
COc1ccccc1NC(=O)N1CCC(c2nc3cc(C)c(C)cc3[nH]2)CC1 | 5.17 µM (active) | 
NC(=S)Nc1nc2ccccc2s1 |  | -0.485
COc1cc2c(c(OC)c1OC)-c1ccc(OC)c(=O)cc1[C@@H](N(C)CC#CCO)CC2 | 0.259 µM (active) | 
COc1ccc(NC(=S)N=Nc2c(O)[nH]c3ccccc23)cc1 |  | -16.6
O=C(CN1CCCc2ccccc21)N/N=C/c1ccccc1O |  | -0.214
CC(=O)Nc1ccc(NS(=O)(=O)c2cc(-c3n[nH]c(=O)c4ccccc34)ccc2C)cc1 | 23.1 µM (active) | 
O=C(OCC(O)CO)c1ccccc1Nc1ccnc2cc(Cl)ccc12 (stereo unspecified) | 20.6 µM (active) | 
COc1ccc(OC)c(C2CC(=O)c3c([nH]c(C(=O)OC(C)C)c3C)C2)c1 (stereo unspecified) | 1.64 µM (active) | 
Cc1ccc(N=Nc2c(C)[nH]n(C(N)=S)c2=O)cc1 |  | -6.9
CCOC(=O)C(C)Oc1cccc2c(=O)n(CC(=O)NCc3ccco3)ccc12 (stereo unspecified) | 18.4 µM (active) | 
CC1CCCN(c2ccc([N+](=O)[O-])cc2C(=O)c2ccccc2)C1 (stereo unspecified) | 3.26 µM (active) | 
Cn1c(=S)c2[nH]c(SCCN3CCCC3)nc2n(C)c1=O |  | 3.37
CCn1c(SCC(=O)c2ccc(Cl)cc2)nnc1C(C)C |  | -2.9
O=C(COc1ccccc1-c1ccccc1)N/N=C/c1cccc2ccccc12 | 2.06 µM (active) | 
COc1ccc(C2CC(c3ccc(OC)c(OC)c3)=NN2C(=O)c2ccccc2)cc1 (stereo unspecified) | 6.51 µM (active) | 
Cc1c(CCC(=O)N2CCC[C@H]2C(=O)O)c(=O)oc2cc3oc4c(c3cc12)CCCC4 | 23.1 µM (active) | 
C/C(=N\NC(=O)COc1ccccc1-c1ccccc1)c1ccccn1 |  | 41.6
COc1ccccc1CNS(=O)(=O)c1ccc(-c2cc(C)no2)cc1 | 13 µM (active) | 
O=c1cc(-c2ccccc2)[nH]c2ccc(F)cc12 | 10.3 µM (active) | 
COC(=O)c1[nH]c2c(c1C)C(=O)CC(c1ccccc1)C2 (stereo unspecified) | 1.3 µM (active) | 
OCc1ccnc2c(O)cccc12 |  | 3.41
CC1=Nc2cc(C(=O)NC3CCCC3)ccc2Sc2ccc(Cl)cc21 | 2.59 µM (active) | 
CCCn1nnc(NC(=S)NC(=O)Cc2ccccc2)n1 |  | -4.95
Cc1cccc(N(C)S(=O)(=O)c2ccc(-c3cnc(C4CC4)o3)cc2)c1 | 1.84 µM (active) | 
Cc1ccc(N(C)S(=O)(=O)c2ccc(-c3cnc(C4CC4)o3)cc2)cc1 | 5.8 µM (active) | 
